Experimental data published in PubChem BioAssay (EPA / NIEHS).
Records with an inconclusive call do not appear. The source made the active and inactive calls. Rule for the calls: active = hit-call score of the fitted dose curve at least 0.9, where 1 is the maximum; inconclusive = response in the unintended direction; inactive = score below 0.9.

target: Nuclear receptor subfamily 1 group I member 2 (Homo sapiens) (UniProt O75469); assay: ATG_PXR_TRANS: Attagene TRANS-FACTORIAL HepG2 Assay for human Pregnane X Receptor (PXR) (AID 2283008)
Sequence (O75469 whole entry, looked up, the tested form may be a part): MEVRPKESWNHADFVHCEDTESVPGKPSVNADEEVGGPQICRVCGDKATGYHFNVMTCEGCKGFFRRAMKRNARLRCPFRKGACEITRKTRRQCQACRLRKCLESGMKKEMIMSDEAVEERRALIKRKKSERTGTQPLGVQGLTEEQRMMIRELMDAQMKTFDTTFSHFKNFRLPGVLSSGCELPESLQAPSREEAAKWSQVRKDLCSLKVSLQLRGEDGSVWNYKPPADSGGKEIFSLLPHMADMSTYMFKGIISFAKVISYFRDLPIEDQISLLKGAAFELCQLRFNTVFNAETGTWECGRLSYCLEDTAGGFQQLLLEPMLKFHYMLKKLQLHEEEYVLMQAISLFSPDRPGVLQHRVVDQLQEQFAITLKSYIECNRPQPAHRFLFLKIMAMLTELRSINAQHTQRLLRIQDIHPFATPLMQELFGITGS
Method in brief: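 Transient HepG2 transfectants carrying multiplexed reporter transcription units; PXR activity read through a Gal4 chimera. 24 h exposure. RT-PCR/CE fluorescence; upward curve fit referenced to DMSO.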

Question: With `Oc1ccc(Cl)cc1Cc1cc(Cl)ccc1O` as the compound, how does the AC50 read?
Answer: 2.94 µM (active)

Question: For `CCOC(=O)CC`, which outcome is on record?
Answer: inactive

Question: Which AC50 does the source give for `C=CC(C)(CCC=C(C)C)OC(=O)CC(C)C` (configuration not stated) here?
Answer: 11.8 µM (active)

Question: With `CC(=O)C=CC1C(C)=CCC(C)C1(C)C` (configuration not stated) as the compound, how does the AC50 read?
Answer: 1.42 µM (active)

Question: `ON(Cc1ccccc1)Cc1ccccc1` was tested. Which AC50 did it give?
Answer: 17.2 µM (active)

Question: `CCC(=O)Oc1ccc(/C(CC)=C(\CC)c2ccc(OC(=O)CC)cc2)cc1` was tested. Which AC50 did it give?
Answer: 4.5 µM (active)

Question: For `C[C@]12C=CC(=O)C=C1CC[C@@H]1[C@@H]2[C@@H](O)C[C@@]2(C)[C@H]1CC[C@]2(O)C(=O)CO`, which AC50 is on record?
Answer: 25.9 µM (active)

Question: With `NC(=O)OCC(COC(N)=O)c1ccccc1` as the compound, how does the outcome read?
Answer: inactive

Question: How did the outcome turn out when `Cc1ccc(N)c([N+](=O)[O-])c1` was run?
Answer: inactive

Question: For `CCCCCCCC/C=C\CCCCCCCC(=O)OCCO`, which outcome is on record?
Answer: inactive

Question: `CCCCCCCC/C=C\CCCCCCCC(=O)O` was tested. Which outcome did it give?
Answer: inactive

Question: How did the outcome turn out when `N#CCc1ccc(Cl)cc1Cl` was run?
Answer: inactive

Question: With `CC(C)c1ccc2c(c1)CC[C@H]1[C@](C)(CN)CCC[C@]21C` as the compound, how does the outcome read?
Answer: inactive

Question: Which outcome does the source give for `O=S1(=O)OC(c2ccc(O)cc2)(c2ccc(O)cc2)c2ccccc21` here?
Answer: inactive

Question: Which AC50 does the source give for `CC(CC=O)c1ccccc1` (configuration not stated) here?
Answer: 5.22 µM (active)

Question: How did the outcome turn out when `CCCCCCCC(C)=O` was run?
Answer: inactive

Question: How did the AC50 turn out when `C=C[C@](C)(O)CC[C@@H]1[C@@]2(C)CCCC(C)(C)[C@@H]2CC[C@@]1(C)O` was run?
Answer: 0.331 µM (active)

Question: For `C=C1C2CCC(C2)C1(C)C` (configuration not stated), which AC50 is on record?
Answer: 18.9 µM (active)

Question: How did the outcome turn out when `[Cl][Nd]([Cl])[Cl]` was run?
Answer: inactive

Question: For `CCCCCCCCO[C@@H]1O[C@H](CO)[C@@H](O)[C@H](O)[C@H]1O`, which outcome is on record?
Answer: inactive

Question: Which outcome does the source give for `CC(C)=CCC[C@H](C)CCO` here?
Answer: inactive

Question: With `COc1cc(C)ccc1C(C)C` as the compound, how does the outcome read?
Answer: inactive
